What all share (experiment): NCI-60 one-dose screen, 48 h (100 = growth as untreated, 0 = no growth, -100 = all killed)
What all share (settings): 10 µM unless noted

The test system of experiment [1] is SR leukemia.
Experiment [2] concerns RPMI-8226 leukemia.
Experiment [3] has as its system OVCAR-8 ovarian.
Experiment [4] has as its system OVCAR-5 ovarian.
The test system of experiment [5] is OVCAR-4 ovarian.
The test system of experiment [6] is SK-OV-3 ovarian.
Experiment [7] has as its system OVCAR-3 ovarian.
Experiment [8] has as its system HS 578T breast.
In experiment [9] the test system is NCI/ADR-RES ovarian.
Experiment [10] relates to IGROV1 ovarian.

SMILES strings stand for the structures. Compounds without any hit were thinned out: in the full panel of roughly 83,000, 20% have a hit.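 Activity criterion: percent growth below 10, measured after cells in 96-well plates were exposed to a single compound concentration for 48 hours.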 Unmarked numbers belong to inactive results. Calls of active or inactive are those of the source.

For the compound `COc1ccc2c(ccc[n+]2C)c1`, the growth in experiment [1] is 115%; in experiment [2], 85.4%; in experiment [3] it was 94.8%; in experiment [4], 99.9%; in [5] it was 91.9%; in [6], 107%. The figures for the growth in experiment [7], in [8] and in experiment [9] were 82.7%, 80.2% and 106%, respectively.
`CC(=O)CSc1ncnc2nc[nH]c12`: the growth was 87.8% in [1]; 76.6% in experiment [2]; 99.2% in experiment [3]; 95.8% in experiment [4]; 66.9% in experiment [5]; 91.5% in experiment [7]. In addition, the growth in experiment [8] is 116%; in experiment [9], 101%.
With `CCC(/C=C\C(C)=O)CC`, the growth in experiment [1] is 101%; in experiment [2] it was 97.6%; in experiment [3], 103%; in [4], 104%; in experiment [5], 86.5%; in [6], 110%. Moreover, the values for the growth in experiment [7], in experiment [8] and in experiment [9] were 122%, 102% and 105%, respectively.
Take `C/C(=N\N=C(/C)c1cccc([N+](=O)[O-])c1)c1cccc([N+](=O)[O-])c1`: the growth in experiment [1] was 86.4%; in experiment [2], 87.7%; in [3], 79.6%; in [4], 97.9%; in experiment [5] it was 42.1%; in [10], 104%. For the same compound, the growth in [7] was 58.1%; in experiment [8], 78.8%; in experiment [9] it was 93.9%.
With `NC(CSSCC(N)C(=O)O)C(=O)O` (centres undefined), the growth in [1] was -20.7% (active); in [2] it was 53.6%; in [3], 2.42% (active); in [4], -5.59% (active); in experiment [5], 35.4%; in experiment [10], 31.8%. Moreover, the figures for the growth in experiment [7], in experiment [8] and in experiment [9] were 4.66% (active), 50.3% and 84.8%, respectively.
In the case of `CC(=O)c1cccs1`, the growth is 92.9% in experiment [1]; 110% in experiment [2]; 102% in experiment [3]; 103% in [4]; 106% in experiment [5]; 99% in experiment [6]. In addition, the growth was 103% in experiment [7], 99.2% in experiment [8] and 95.6% in experiment [9].
As to `COc1cc(-c2ccc(NC(=O)CC(C)=O)c(OC)c2)ccc1NC(=O)CC(C)=O`, the growth was 93.7% in experiment [1]; 95.2% in [2]; 94.8% in [3]; 98.3% in experiment [4]; 101% in experiment [6]; 112% in experiment [10]. The growth in experiment [7] is 110%; in experiment [8], 117%; in [9] it was 95.2%.
On to `CC(C)(C)NCCC(O)c1cc(C(F)(F)F)nc2c(C(F)(F)F)cccc12` (centres undefined), for which the growth is 121% in experiment [1]; 95.7% in experiment [2]; 83.6% in experiment [3]; 77.8% in [4]; 89.3% in experiment [6]; 71.7% in experiment [10]. Also, the results for the growth in [7], in [8] and in experiment [9] were 75.9%, 65.5% and 84.6%, respectively.
With `C=CCS(C)(=O)=O`, the growth in [1] is 99.4%; in [2], 104%; in [3], 95.4%; in experiment [4] it was 101%; in [6], 90.3%; in experiment [10], 112%. Also, the growth in experiment [8] is 89.2%; in experiment [9], 104%.
Take `COc1cc(OC)c(NC(=O)C(Sc2nc(C)cc(C)c2C#N)c2ccccc2)cc1Cl` (centres undefined): the growth in [1] is 98.4%; in [2], 119%; in experiment [3] it was 88.6%; in experiment [4], 106%; in experiment [6], 85.3%; in experiment [10], 93.4%. Further, the growth in experiment [7] was 113%; in experiment [8], 86.7%; in [9] it was 96.9%.
Turning to `CCOC(=O)CNC`, the growth in experiment [1] is 93.2%; in experiment [2], 99.7%; in experiment [3], 91.3%; in experiment [4], 97.2%; in experiment [6], 106%; in experiment [7] it was 111%. Moreover, the growth is 121% in experiment [8] and 100% in [9].
Regarding `Cc1cc2nc(C)c(C)nc2cc1C`, the growth in experiment [1] was 96.8%; in experiment [2], 89.5%; in experiment [3] it was 94.2%; in experiment [4] it was 95.3%; in experiment [6] it was 99.5%; in [10], 97%. For the same compound, the results for the growth in experiment [8] and in [9] were 108% and 101%, respectively.
Regarding `Cc1cc(Cc2ccccc2)c(O)c(Cc2ccccc2)c1`, the growth in experiment [1] was 91.3%; in experiment [2] it was 103%; in experiment [3], 91.1%; in experiment [4] it was 88.2%; in experiment [6], 102%; in [10], 90.2%. Moreover, the growth is 101% in experiment [7], 106% in experiment [8] and 82.6% in experiment [9].
Regarding `Cc1ccccc1NC(=O)Oc1ccc(Cl)cc1C(=O)c1ccccc1`, the growth was 94.2% in experiment [1]; 85.6% in experiment [2]; 91.4% in experiment [3]; 105% in experiment [4]; 95.4% in [6]; 101% in [10]. In addition, the growth in experiment [7] is 95.3%; in experiment [8], 84.3%; in [9], 97%.
Consider `CCOC(OCC)C(=O)c1ccccc1`, for which the growth is 132% in [1]; 99.8% in [2]; 89.8% in [3]; 94.1% in experiment [4]; 105% in experiment [6]; 105% in experiment [10]. For the same compound, the growth in [7] is 99.9%; in experiment [8], 94.3%; in [9], 108%.
In the case of `c1cc(CNCCNCc2ccncc2)ccn1`, the growth was 130% in experiment [1]; 97.1% in [2]; 97% in [3]; 115% in experiment [4]; 104% in experiment [6]; 113% in experiment [10]. Further, the figures for the growth in experiment [7], in experiment [8] and in experiment [9] were 118%, 113% and 108%, respectively.
In the case of `Cc1c(Cl)cccc1NC(=S)NC(=O)c1ccccc1`, the growth is 88.4% in experiment [1]; 73.6% in [2]; 92.2% in experiment [3]; 109% in [4]; 95.2% in [6]; 118% in experiment [10]. In addition, the growth in [7] was 103%; in experiment [8] it was 109%; in experiment [9], 104%.

The values above are taken from PubChem BioAssay (NCI).
